According to PubChem BioAssay (Tox21):
Records with an inconclusive call do not appear. The source made the active and inactive calls. Unless noted, the call rests on the fitted dose curve; in most records, active means well fitted curve in the direction sought with a large enough effect in the repeat runs; inconclusive means weak or mixed curves; inactive means no such curve, though single readings can be large; an effect the other way counts as inactive or inconclusive.

Legend:
[1] = qHTS assay to identify small molecule agonists of the sonic hedgehog signaling (Shh) pathway (AID 1259368; calls by dose curve;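 further: NIH/3T3-derived 3T3Gli1-Luc cells carrying a stable Gli1-driven firefly luciferase reporter; series mostly up to about 92 µM; nearly all actives have a fitted effect of over 15% in size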)
Method in brief: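 A Gli1 transcriptional response element controlled firefly luciferase in 3T3Gli1-Luc cells. Compounds and a positive control were added 4 hr after plating, and cells were incubated a further 24 hr at 37 C before luminescence detection.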

[2] = qHTS assay to identify small molecule antagonists of the sonic hedgehog signaling (Shh) pathway (AID 1259369; calls by dose curve; further: nearly all actives have a fitted effect of over 45% in size)
Method in brief: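 For antagonist detection, the reporter line received test compounds together with conditioned medium, incubated 24hr at 37 C, 5% CO2, then luminescence was recorded following 30min room-temperature luciferase reagent incubation.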

[3] = qHTS assay to identify small molecule agonists of the androgen receptor (AR) signaling pathway in the presence of an antagonist - cell viability counter screen (AID 1259379);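 further: MDA-kb2 human breast cancer cells carrying an MMTV luciferase reporter; series mostly up to about 92 µM; nearly all actives have a fitted effect of over 25% in size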
Method in brief: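 Seed MDA-kb2 at 3,000 cells/well; incubate 5 hr, 37C, 0% CO2. Add nilutamide to 3.0uM final, then pin compounds at 15 concentrations. Incubate 16 hr. Add CellTiter-Fluor at 15 hr, read fluorescence after 1 hr.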

[4] = qHTS assay to identify small molecule agonists of the estrogen receptor beta (ER-beta) signaling pathway - cell viability counter screen (AID 1259380); further: nearly all actives have a fitted effect of over 30% in size
Method in brief: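 CellTiter-Glo read, 30 min RT, same wells as bla assay; cells ER-beta-UAS-bla HEK293T; 16 hr compound, 37C; medium 2% charcoal-stripped FBS.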

[5] = molecular target: Estrogen receptor (Homo sapiens) (UniProt P03372); assay: qHTS assay to identify small molecule agonists of the estrogen receptor alpha (ER-alpha) signaling pathway in the presence of an antagonist (AID 1259383; calls by dose curve; further: top concentration of the series differs between compounds; nearly all actives have a fitted effect of over 15% in size)
Sequence of Estrogen receptor (Homo sapiens) (P03372 whole entry, looked up): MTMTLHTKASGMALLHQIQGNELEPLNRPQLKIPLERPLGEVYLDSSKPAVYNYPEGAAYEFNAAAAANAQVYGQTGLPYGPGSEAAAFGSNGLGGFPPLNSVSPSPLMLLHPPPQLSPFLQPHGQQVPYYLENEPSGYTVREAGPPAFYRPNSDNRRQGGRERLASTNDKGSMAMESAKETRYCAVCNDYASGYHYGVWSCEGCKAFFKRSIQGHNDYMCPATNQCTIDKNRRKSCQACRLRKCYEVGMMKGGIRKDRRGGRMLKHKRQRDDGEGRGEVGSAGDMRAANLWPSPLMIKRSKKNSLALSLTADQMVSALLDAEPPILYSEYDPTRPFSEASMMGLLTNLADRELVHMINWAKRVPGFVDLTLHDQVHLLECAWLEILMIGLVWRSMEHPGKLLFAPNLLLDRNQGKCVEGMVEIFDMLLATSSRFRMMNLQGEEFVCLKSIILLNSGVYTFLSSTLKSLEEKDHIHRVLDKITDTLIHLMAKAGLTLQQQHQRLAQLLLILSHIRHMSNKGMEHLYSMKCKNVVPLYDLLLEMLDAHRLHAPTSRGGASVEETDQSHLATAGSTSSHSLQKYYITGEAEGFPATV
Method in brief: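 Stably transfected VM7Luc4E2 reporter cells, kept 5 days in charcoal-stripped serum, received ICI-182,780 at 10.0nM final before compound addition. Following 22hr incubation at 37C and 5% CO2, luciferase signal was read by luminescence.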

[6] = qHTS assay to identify small molecule agonists or antagonists of the thyroid stimulating hormone receptor (TSHR) signaling pathway - wild type cell line counter screen (AID 1259384; calls by dose curve)
Method in brief: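 Wild-type HEK293 cells were plated 18 h at 37 C/5% CO2, pin-dosed with compound plus Ro20-1724 medium, held 30 min at room temperature, then given cAMP-d2 and anti-cAMP-cryptate; fluorescence was read after 1 h. Fifteen concentrations, triplicate.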

[7] = molecular target: Thyrotropin receptor (Homo sapiens) (UniProt P16473); assay: qHTS assay to identify small molecule antagonists of the thyroid stimulating hormone receptor (TSHR) signaling pathway (AID 1259385; calls by dose curve; further: nearly all actives have a fitted effect of over 20% in size)
Sequence of Thyrotropin receptor (Homo sapiens) (P16473 whole entry, looked up): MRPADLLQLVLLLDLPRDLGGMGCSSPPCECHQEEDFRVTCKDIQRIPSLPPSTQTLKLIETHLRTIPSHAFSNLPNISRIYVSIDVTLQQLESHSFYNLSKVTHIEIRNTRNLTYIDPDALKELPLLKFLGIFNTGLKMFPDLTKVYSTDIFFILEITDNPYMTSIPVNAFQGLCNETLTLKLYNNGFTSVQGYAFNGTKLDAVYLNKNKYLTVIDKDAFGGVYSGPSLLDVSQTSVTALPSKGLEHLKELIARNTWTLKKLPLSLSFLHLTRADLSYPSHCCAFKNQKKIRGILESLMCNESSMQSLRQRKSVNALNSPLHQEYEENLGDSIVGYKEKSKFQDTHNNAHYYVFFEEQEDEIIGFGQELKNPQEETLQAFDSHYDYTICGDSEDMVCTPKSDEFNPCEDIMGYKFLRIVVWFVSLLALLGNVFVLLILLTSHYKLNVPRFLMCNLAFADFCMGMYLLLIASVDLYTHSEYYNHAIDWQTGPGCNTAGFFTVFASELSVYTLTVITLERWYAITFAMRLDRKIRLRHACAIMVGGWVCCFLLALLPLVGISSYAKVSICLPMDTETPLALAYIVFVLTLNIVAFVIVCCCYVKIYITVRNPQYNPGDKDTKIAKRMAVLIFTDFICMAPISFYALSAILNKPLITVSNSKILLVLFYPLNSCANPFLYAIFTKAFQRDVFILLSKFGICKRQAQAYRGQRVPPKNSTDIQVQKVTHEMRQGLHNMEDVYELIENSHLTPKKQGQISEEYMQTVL
Method in brief: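 TSHR-HEK293 cells were plated and held 18 h at 37C/5% CO2, then given compound plus Ro20-1724 and stimulated with TSH at 1.5 ng/mL final. After 30 min at room temperature, cAMP was detected with cAMP-d2/anti-cAMP-cryptate (1 h) by fluorescence.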

[8] = qHTS assay to identify small molecule agonists of the estrogen receptor alpha (ER-alpha) signaling pathway in the presence of an antagonist - cell viability counter screen (AID 1259386);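 further: series mostly up to about 92 µM; cells exposed to compounds for 22 h at 37 °C before the viability read; nearly all actives have a fitted effect of over 30% in size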
Method in brief: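 Viability counter screen using VM7Luc4E2 (full-length ER-alpha, four ERE-luciferase). The cells were treated with compounds alongside ICI-182,780 10.0nM for 22hr, and live-cell protease fluorescence was quantified with CellTiter-Fluor.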

[9] = molecular target: Progesterone receptor (Homo sapiens) (UniProt P06401); assay: qHTS assay to identify small molecule agonists of the progesterone receptor (PR) signaling pathway (AID 1346784; calls by dose curve; further: nearly all actives have a fitted effect of over 30% in size)
Sequence of Progesterone receptor (Homo sapiens) (P06401 whole entry, looked up): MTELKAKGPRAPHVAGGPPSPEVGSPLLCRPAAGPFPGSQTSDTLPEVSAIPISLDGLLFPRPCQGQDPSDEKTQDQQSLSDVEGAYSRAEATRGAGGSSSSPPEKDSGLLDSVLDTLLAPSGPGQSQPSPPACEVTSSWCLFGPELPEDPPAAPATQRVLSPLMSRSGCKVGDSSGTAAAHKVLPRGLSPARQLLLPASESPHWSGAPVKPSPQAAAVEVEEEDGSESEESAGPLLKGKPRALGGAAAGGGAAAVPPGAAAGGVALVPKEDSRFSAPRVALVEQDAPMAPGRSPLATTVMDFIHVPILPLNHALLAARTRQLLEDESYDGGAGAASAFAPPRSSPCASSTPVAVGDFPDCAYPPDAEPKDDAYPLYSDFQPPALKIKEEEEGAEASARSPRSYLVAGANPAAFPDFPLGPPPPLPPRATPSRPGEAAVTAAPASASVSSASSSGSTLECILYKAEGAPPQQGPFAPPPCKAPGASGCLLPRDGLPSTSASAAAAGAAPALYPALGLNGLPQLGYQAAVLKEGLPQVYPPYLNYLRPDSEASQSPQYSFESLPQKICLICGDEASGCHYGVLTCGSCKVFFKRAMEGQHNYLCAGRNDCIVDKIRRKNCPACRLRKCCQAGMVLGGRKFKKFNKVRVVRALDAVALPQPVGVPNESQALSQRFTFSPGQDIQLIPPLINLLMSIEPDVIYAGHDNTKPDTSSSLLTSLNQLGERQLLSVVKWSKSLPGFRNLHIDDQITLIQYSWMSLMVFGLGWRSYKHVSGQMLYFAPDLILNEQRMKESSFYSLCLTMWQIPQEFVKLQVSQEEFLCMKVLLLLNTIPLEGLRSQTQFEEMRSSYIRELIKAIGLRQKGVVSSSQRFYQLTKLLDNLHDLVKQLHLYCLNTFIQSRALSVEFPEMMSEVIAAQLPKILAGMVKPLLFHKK
Method in brief: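 HEK 293T PR-UAS-bla reporter cells, 2% charcoal-stripped FBS; 6 hr settle at 37C/5% CO2, compound (DMSO) 16 hr, LiveBLAzer B/G FRET substrate 2 hr RT, fluorescence intensity read.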

[10] = qHTS assay to identify small molecule antagonists of the progesterone receptor (PR) signaling pathway - cell viability counter screen (AID 1346798); further: series mostly up to about 92 µM; nearly all actives have a fitted effect of over 50% in size
Method in brief: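 Luminescence readout (CellTiter-Glo, 30 min, RT) of viability in PR-UAS-bla HEK293T cells exposed to compound and R5020 agonist for 16 hr at 37C, 5% CO2; run in the same wells as the beta-lactamase reporter read.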

[11] = qHTS assay to identify small molecule agonists of the progesterone receptor (PR) signaling pathway - cell viability counter screen (AID 1346799; calls by dose curve; further: nearly all actives have a fitted effect of over 45% in size)
Method in brief: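 HEK293T PR-UAS-bla, 3,000 cells/well, 2% charcoal-stripped FBS; 6 h settle, compound 16 h at 37C/5% CO2; LiveBLAzer 2 h RT, then CellTiter-Glo 30 min RT, luminescence read.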

[12] = qHTS assay to identify small molecule antagonists of the TGF-beta/Smad signaling pathway - cell viability counter screen (AID 1346824); further: nearly all actives have a fitted effect of over 50% in size
Method in brief: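 SBE-bla HEK 293T cells were plated overnight at 37 C, then given compounds in DMSO plus TGF-beta1 (added as 0.25 ng/mL solution) for 5 hr. After the bla read, CellTiter-Glo was added to the same wells and luminescence read after 30 min at room temperature.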

[13] = qHTS assay to identify small molecule agonists of the TGF-beta/Smad signaling pathway - cell viability counter screen (AID 1346829); further: top concentration of the series differs between compounds; nearly all actives have a fitted effect of over 45% in size
Method in brief: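 Compound-treated SBE-bla HEK 293T cells (5 hr, 37 C) were assessed for viability with CellTiter-Glo in parallel with the reporter read.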

[14] = qHTS assay to identify small molecule agonists of the TGF-beta/Smad signaling pathway (AID 1346859; active means well fitted activation curve with a large enough effect in the signal ratio in the repeat runs, not every such curve was filed as active; the % refers to the signal ratio; further: series mostly up to about 77 µM)
Method in brief: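 Read-out: fluorescence at 460 and 530 nm (405 nm excitation) after a 2 hr room-temperature incubation with beta-lactamase FRET substrate. SBE-bla HEK 293T cells had been treated with test compounds for 5 hr at 37 C.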

[15] = molecular target: Thyrotropin-releasing hormone receptor (Homo sapiens) (UniProt P34981); assay: qHTS assay to identify small molecule antagonists of the thyrotropin-releasing hormone receptor (TRHR) signaling pathway (AID 1346877; active means well fitted inhibition curve with a large enough effect in the repeat runs, not every such curve was filed as active; further: series mostly up to about 51 µM)
Sequence of Thyrotropin-releasing hormone receptor (Homo sapiens) (P34981 whole entry, looked up): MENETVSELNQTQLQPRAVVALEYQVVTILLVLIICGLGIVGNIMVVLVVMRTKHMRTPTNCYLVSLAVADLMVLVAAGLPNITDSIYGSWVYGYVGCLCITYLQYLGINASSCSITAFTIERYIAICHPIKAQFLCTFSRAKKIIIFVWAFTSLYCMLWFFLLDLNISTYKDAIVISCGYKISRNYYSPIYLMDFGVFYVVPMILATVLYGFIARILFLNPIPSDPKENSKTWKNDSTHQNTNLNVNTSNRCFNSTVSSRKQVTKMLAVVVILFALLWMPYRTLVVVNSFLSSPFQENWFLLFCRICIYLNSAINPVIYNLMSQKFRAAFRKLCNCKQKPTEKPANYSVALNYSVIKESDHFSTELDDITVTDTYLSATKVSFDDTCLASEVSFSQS
Method in brief: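 Following an 18 h incubation at 37 °C and a 2 h calcium dye load, TRHR-HEK293 cells were exposed to compound (5 min, room temperature) and challenged with TRH, 1 nM final.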

[16] = qHTS assay to identify small molecule antagonists of the estrogen receptor beta (ER-beta) signaling pathway - cell viability counter screen (AID 1259382);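 further: HEK293T cells carrying ER-beta-UAS-bla reporter stimulated with estradiol; series mostly up to about 92 µM; nearly all actives have a fitted effect of over 55% in size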
Method in brief: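 In this multiplexed counter screen, cells were seeded at 2,000 per well in medium with 2% charcoal-stripped FBS and incubated 6 hr before compound and 1nM final E2 were added. Sixteen hours later, ATP-based luminescence reported viability.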

[17] = molecular target: Progesterone receptor (Homo sapiens) (UniProt P06401); assay: qHTS assay to identify small molecule antagonists of the progesterone receptor (PR) signaling pathway (AID 1346795; active means well fitted inhibition curve with a large enough effect in the signal ratio in the repeat runs, not every such curve was filed as active; the % refers to the signal ratio)
Method in brief: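 Beta-lactamase reporter, HEK293T PR-UAS-bla line; 2% charcoal-stripped FBS; 6 hr pre-incubation, 37C/5% CO2. Compound + R5020 1 nM final, 16 hr. LiveBLAzer B/G FRET substrate, 2 hr RT; fluorescence intensity read.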

[18] = molecular target: Androgen receptor (Homo sapiens) (UniProt P10275); assay: qHTS assay to identify small molecule agonists of the androgen receptor (AR) signaling pathway in the presence of an antagonist (AID 1259381; calls by dose curve; further: nearly all actives have a fitted effect of over 15% in size)
Sequence of Androgen receptor (Homo sapiens) (P10275 whole entry, looked up): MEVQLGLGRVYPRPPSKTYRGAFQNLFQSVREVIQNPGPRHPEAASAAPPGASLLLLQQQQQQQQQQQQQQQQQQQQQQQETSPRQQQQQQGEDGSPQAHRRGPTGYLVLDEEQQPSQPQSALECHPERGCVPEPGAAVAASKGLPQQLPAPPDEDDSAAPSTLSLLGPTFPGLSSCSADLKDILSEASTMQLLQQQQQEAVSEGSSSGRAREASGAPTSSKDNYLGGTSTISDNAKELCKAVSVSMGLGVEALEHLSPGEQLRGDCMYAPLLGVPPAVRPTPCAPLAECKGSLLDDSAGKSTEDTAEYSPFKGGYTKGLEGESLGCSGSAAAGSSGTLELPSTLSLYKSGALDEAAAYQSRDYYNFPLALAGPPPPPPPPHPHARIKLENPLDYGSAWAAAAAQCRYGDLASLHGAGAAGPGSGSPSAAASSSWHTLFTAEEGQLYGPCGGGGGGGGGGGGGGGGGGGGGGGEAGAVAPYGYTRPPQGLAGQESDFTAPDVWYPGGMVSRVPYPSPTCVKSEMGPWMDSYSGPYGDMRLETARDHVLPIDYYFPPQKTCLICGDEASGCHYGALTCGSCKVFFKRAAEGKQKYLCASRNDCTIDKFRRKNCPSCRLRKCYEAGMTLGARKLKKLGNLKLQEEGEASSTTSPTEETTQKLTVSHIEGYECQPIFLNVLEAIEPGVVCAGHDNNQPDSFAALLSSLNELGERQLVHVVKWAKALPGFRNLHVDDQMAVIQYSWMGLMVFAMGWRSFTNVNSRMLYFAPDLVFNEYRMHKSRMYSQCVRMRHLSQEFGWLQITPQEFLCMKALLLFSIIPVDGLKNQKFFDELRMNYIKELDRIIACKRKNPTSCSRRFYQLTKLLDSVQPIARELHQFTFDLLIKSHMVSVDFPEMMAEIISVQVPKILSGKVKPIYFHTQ
Method in brief: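 Test compounds at 15 concentrations were incubated for 16hr with MDA-kb2 reporter cells in presence of 3.0uM nilutamide (final). Signal: ONE-Glo luciferase luminescence.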

Measured: Potency

CC(=O)NC(Cc1ccccc1)C(=O)O (centres undefined)
inactive: [1] | [2] | [3] | [4] | [5] | [6] | [7] | [8] | [9] | [10] | [11] | [12] | [13] | [14] | [15]

NC(=O)CCCCC1CCSS1 (centres undefined)
inactive: [1] | [2] | [3] | [4] | [16] | [5] | [7] | [8] | [17] | [10] | [12] | [13] | [14] | [15]

C=CC(=O)N1CCOCC1
inactive: [1] | [2] | [3] | [4] | [16] | [6] | [7] | [8] | [9] | [17] | [12] | [13] | [14] | [15]

CCCCCCCCCCC1CO1 (centres undefined)
inactive: [1] | [2] | [3] | [4] | [16] | [7] | [8] | [17] | [10] | [11] | [12] | [13] | [14] | [15]

CC(C)=CCC/C(C)=C/C(=O)O
inactive: [1] | [2] | [4] | [16] | [5] | [8] | [9] | [17] | [10] | [12] | [13] | [14] | [15]

CC/C=C\CCCCO
inactive: [1] | [2] | [3] | [4] | [16] | [5] | [8] | [9] | [17] | [10] | [11] | [12] | [14] | [15]

CCCCCCCCN(C)CCCCCCCC
inactive: [1] | [2] | [4] | [18] | [16] | [5] | [6] | [7] | [8] | [17] | [10] | [11] | [12] | [13] | [14]

Nc1ccc2cc(S(=O)(=O)O)ccc2c1
inactive: [1] | [2] | [3] | [4] | [16] | [5] | [6] | [8] | [9] | [17] | [10] | [11] | [12] | [13] | [14] | [15]

N[C@@H](CS)C(=O)O
inactive: [1] | [2] | [3] | [4] | [16] | [7] | [8] | [9] | [17] | [10] | [11] | [12] | [13] | [14]
